From PubChem BioAssay
TDP1 cell noCPT = qHTS for Inhibitors of human tyrosyl-DNA phosphodiesterase 1 (TDP1): qHTS in cells in absence of CPT; Potency, µM (titrated, usually from 46.2 µM), for the others: top-dose activity change, negative = growth inhibition, usual class: inhibitors; 15% of 420,000 active; AID 686978, 2013; DT40 Tdp1-/- hTDP1 cells, no CPT, ATP luminescence, 48 h; further: potency means the concentration at half of the fitted maximal effect; on the % scale 0 is the no-effect control and ±100 the full control effect; nearly all actives have a fitted effect of over 55% in size
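Camptothecin absent (DMSO only). Human TDP1-complemented DT40 knockout cells, 400 cells/well, 37 °C for minimum 48 hr; ATP measured via CellTiter-Glo, 30 min dark incubation, luminescence.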
IL-1B inflam inh = inhibitors of inflammasome signaling (IL-1 beta secretion); THP-1 LPS/ATP IL-1B secretion, AlphaLISA, 16 h; hits give low values; activity change, % at 57.5 µM; 4.7% of 360,000 active; in the data active means activity change below about -50%; inconclusive means mostly about -30% to -49%; further: on the % scale 0 is the no-effect control and ±100 the full control effect
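Secreted IL-1B measured by AlphaLISA bead assay after 16 h compound exposure of THP-1 cells; compounds (final up to 57.5 uM) added 1 h before LPS (250 ng/mL) and ATP (1.25 mM) stimulation; lower signal means less secretion.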
MCF10A rerep = inducers of DNA re-replication in MCF 10A breast cells | MCF 10A DNA re-replication, Hoechst nuclear intensity, 48 h | Potency, µM (doses to about 46.1 µM), for the others: at the top dose activity, positive = re-replication, usual class: activators | 2.9% of 350,000 active | AID 624296; further: potency means the concentration at half of the fitted maximal effect; % of control where 0% means no effect; nearly all actives have a fitted effect of over 50% in size
SW480 rerep = induces DNA re-replication in SW480 colon adenocarcinoma cells | SW480 DNA re-replication, Hoechst DNA content imaging, 48 h | Potency, µM (top dose mostly 46.1 µM), for inactives: at the highest dose re-replication activation, usual class: activators | 1.8% of 340,000 active | AID 624297; further: potency means the concentration at half of the fitted maximal effect; % of control where 0% means no effect; nearly all actives have a fitted effect of over 55% in size
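Quantitative HTS format with DMSO vehicle controls; 48 hr drug incubation at 37 C, then 40 min Hoechst staining and scanning imager measurement at 405 nm excitation.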
DT40 TDP1 CPT = growth inhibition of DT40 Tdp1-/-;hTDP1 cells with camptothecin (screen for TDP1 inhibitors). chicken DT40 Tdp1-/-;hTDP1 cells + 20 nM CPT, ATP luminescence, 48 h. Potency, µM (highest dose often 46.2 µM), inactives show at the highest dose activity change, negative = growth inhibition, most hits filed as inhibitors. 12% of 420,000 active. AID 686979; further: potency means the concentration at half of the fitted maximal effect; on the % scale 0 is the no-effect control and ±100 the full control effect; nearly all actives have a fitted effect of over 55% in size
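Chicken DT40 Tdp1-/- cells complemented with human TDP1, 400 cells/well, exposed to compounds plus 20 nM camptothecin for at least 48 h at 37 C; viability read as ATP content by CellTiter-Glo luminescence.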
Chronic BCR inh = inhibitors of chronic active B-cell receptor signaling; Potency, µM (titrated, usually from 46.1 µM), for the others: top-dose activity change, negative = inhibition, most hits filed as inhibitors; 0.05% of 340,000 active; ABC-DLBCL IkBa-CBG/CBR reporter, luminescence ratio, 4 h; active means well fitted inhibition curve with a large enough effect in the signal ratio, with a control signal flat, not every such curve was filed as active; inconclusive means small, poorly fitted or top-dose-only effect, or effect the other way, or a change in a side signal; the % refers to the signal ratio;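 further: potency means the concentration at half of the fitted maximal effect; plate controls were basal doxycycline-induced cells for no effect and cells given 10 µM MG132 for full effect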
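Concentration-response series (up to 46 uM) were applied to TMD8 dual-reporter cells for 4 h at 37C with doxycycline. Green/red ratio, after filter-overlap correction, defined %Activity; red signal alone was normalised to basal cells and zero luminescence.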
The depositor's hits bear a star; ? = inconclusive; . = no result given; [ ] = another dose, or the depositor's remark. This is a sample that favours compounds with a hit; in the whole collection about 19% have one here. Unless noted, the call rests on the fitted dose curve; in most records, active means well fitted curve in the direction sought with a large enough effect; inconclusive means small, poorly fitted or top-dose-only effect, or another doubt; inactive means no such curve, though single readings can be large; an effect the other way counts as inactive or inconclusive.

SMILES | TDP1 cell noCPT | IL-1B inflam inh | MCF10A rerep | SW480 rerep | DT40 TDP1 CPT | Chronic BCR inh
O=C(c1cc(COc2cccc(C(F)(F)F)c2)on1)N1CCC(Oc2cccnc2)CC1 | 12µM* | -15 | 23% | -27% | 15µM* | -9%
CCCCCCCCCCCCCCCC(C)C1=NCCN1 (stereo not given) | 1% | . | . | . | ? | .
O=C(Nc1ncccc1O)c1ccc(Cl)c(S(=O)(=O)N2CCCC2)c1 | -12% | 26 | . | . | -2% | .
CCN1C=C(C(C)=O)C(=O)CC1 | -2% | 2 | -24% | -9% | -20% | .
O=C(c1nc(-c2ccc(Cl)cc2)n2c1CCCCC2)N1CCN(c2ccccc2)CC1 | 21µM* | . | . | . | ? | .
CCN(CC)CCNc1nc(-c2ccco2)c2c(c1C#N)CC(C)(C)OC2 | -5% | -4 | 16% | 12% | 7% | ?
COc1ccc(NC(=O)C[C@@H]2C(=O)N(Cc3ccccc3)CC2(C)C)cc1 | 21µM* | 15 | . | . | -26% | .
COc1ccc(CN2CCCCC2C(=O)Nc2ccc(OC)c(OC)c2)cc1OC (stereo not given) | -17% | -3 | ? | 12% | -3% | ?
CCOc1ccc(NC(=O)CCc2nnc3ccc(N4CCC5(CC4)OCCO5)nn23)cc1 | 4% | 22 | -2% | -14% | -3% | ?
CCOc1ncccc1C(=O)Nc1ccc(Cl)c(S(=O)(=O)N2CCCC2)c1 | 21µM* | 5 | 3% | -2% | 21µM* | ?
Cc1cc2c(c(=O)o1)C(c1cccs1)C(C#N)=C(N)O2 (stereo not given) | 18µM* | -63* | 2% | 3% | 23µM* | ?
Cn1c(=O)n(C)c2cc(N3CCCC3)c(NC(=O)c3cccc(F)c3)cc21 | ? | 0 | 1% | 1% | ? | ?
COCCn1nnnc1C(c1cc2ccc(C)cc2[nH]c1=O)N(Cc1ccco1)Cc1cccs1 (stereo not given) | -11% | -30 | 22% | ? | -7% | ?
CC(C)c1nc2c(c(=O)c3ccccc3n2C)c(=O)n1-c1ccc(F)cc1 | 12µM* | 41 | -3% | -8% | 15µM* | ?
CC1(C)CC(N2CCN(Cc3ccccc3)CC2)=CC(=[N+]2CCCCC2)C1 | 0.046µM* | -51* | -31% | -38% | 0.058µM* | -1%
COc1cc(NC(=O)C2CCCCC2)c(OC)cc1NC(=O)CN1CCCCC1 | 16µM* | ? | 17% | -1% | ? | -1%
O=C1c2ccccc2C(Nc2ccc(-c3nc4ccccc4[nH]3)cc2)N1Cc1ccco1 (stereo not given) | 18µM* | -2 | 3% | 4% | ? | -9%
COc1ccc(CCNC(=O)CSc2cccc3cccnc23)cc1OC | -9% | -98* | -31% | 14% | 14% | -7%
Cc1ccc(C2=CN(Cc3ccccc3)CCC2=O)cc1 | ? | -8 | -3% | -25%[9.22 µM] | 21µM* | 4%
CCSc1ncc(Cl)c(C(=O)Nc2ccc(S(=O)(=O)N(C)c3ccccc3)cc2)n1 | 12µM* | . | . | . | 12µM* | .
NS(=O)(=O)c1ccc(CCNc2ccn3nc(-c4ccccc4)cc3n2)cc1 | ? | -22 | . | . | 26µM* | .
COc1cc(C(=O)Nc2ccc(-c3nc4ccccc4o3)c(O)c2)cc(OC)c1OC | -13% | . | . | . | 6% | .
COc1ccc(N2C(=O)C3C(c4ccc(C(=O)O)cc4)NC(Cc4ccccc4)(C(=O)O)C3C2=O)c([N+](=O)[O-])c1 (stereo not given) | 19% | 0 | -9% | 1% | 5% | -1%
c1ccc(CSc2nc3ccccc3[nH]2)cc1 | ? | -1 | 4% | -1% | -7% | ?
O=C(Nc1ccc(C(F)(F)F)cc1)C1CCCN1S(=O)(=O)c1cccc2cccnc12 (stereo not given) | 23µM* | 18 | 18% | 1% | ? | ?
SMILES | TDP1 cell noCPT | IL-1B inflam inh | MCF10A rerep | SW480 rerep | DT40 TDP1 CPT | Chronic BCR inh
CCCNC(=O)N[C@H]1C=C[C@H](CC(=O)NC2CCCCC2)O[C@@H]1CO | ? | 17 | . | . | 5% | .
CCOC(=O)c1ccc(N(C(=O)CNC(=O)c2ccco2)C(C(=O)NCC2CCCO2)c2ccc(OC)c(OC)c2)cc1 (stereo not given) | -1% | 21 | ? | ? | 0% | -9%
CCCSc1cc(NCCOC(C)=O)c([N+](=O)[O-])c2nonc12 | ? | 14 | -6% | -8% | -1% | 1%
CCCCCCCCCc1nc2sc3c(c2c(=O)n1NC(=O)c1ccccc1[N+](=O)[O-])CC(C)(C)OC3 | ? | -74* | 2.9µM* | 0% | ? | 0%
COc1ccc(-n2nc(C(=O)NCC(=O)NCc3ccc(F)cc3)c3ccccc3c2=O)cc1 | 18µM* | -8 | 7% | -1% | -26% | 4%
COCc1cc(C)nc(SCC(=O)Nc2ccccc2N2CCOCC2)c1C#N | ? | 11 | 21µM* | ? | ? | 0%
Cc1c(Br)c([N+](=O)[O-])nn1CC(=O)Nc1ccccn1 | -20% | 32 | 1% | -8% | 0% | -8%
COc1ccc(N(C(=O)c2cccc(C)c2)S(=O)(=O)c2ccc(Cl)cc2)cc1 | ? | . | . | . | 18µM* | .
CC(C)(C)NC(=O)CCCCCCCC(=O)NC(C)(C)C | -5% | 4 | 0% | -2% | -3% | -1%
Oc1ccc(Cl)cc1CNCc1cccc2ccccc12 | ? | -21 | 3% | -6% | ? | 12%
COCCNC(=O)CSc1nc2cc(OC)c(OC)cc2c(=O)n1Cc1ccc(OC)cc1 | -4% | 9 | 14% | 7% | -1% | 1%
COc1cc(OC)nc(Nc2nc(C(N)c3ccccc3)cs2)n1 (stereo not given) | ? | -56* | . | . | ? | .
CC(C)=CCC/C(C)=C/CO | 1% | . | 3% | -3% | 3% | .
O=C(COC(=O)COc1ccc(Cl)cc1Cl)NC1CCS(=O)(=O)C1 (stereo not given) | 4% | -1 | -3% | -1% | 8% | 1%
COC(=O)c1c(NC(=O)COC(=O)CNC(=O)c2cccc(OC(F)F)c2)sc(C)c1C | 41% | 19 | . | . | -1% | .
COc1ccc(/C=C/C(=O)c2ccc3ccccc3c2O)cc1CN1CCOCC1 | 18µM* | -67* | 2% | -2% | ? | 0%
CC(=O)Nc1ccc2nc(CN3CCN(CC=C(C)C)C(CCO)C3)ccc2c1 (stereo not given) | -3% | -18 | 7% | -16% | 7% | 0%
C[C@@H]1CN([C@H](C)CO)C(=O)CCCn2cc(nn2)CO[C@H]1CN(C)S(=O)(=O)c1ccc(-c2ccccc2)cc1 | ? | -1 | . | . | -14% | .
O=S(=O)(Nc1ccccc1O)c1ccc(Cl)nc1 | 13% | 30 | 2% | -3% | -12% | 0%
CCc1ccccc1NC(=S)NNC(=O)c1ccccc1Cl | 5.8µM* | 5 | 12% | 1% | 6.5µM* | -2%
CCc1nnc(NC(=O)c2cc(-c3ccc(C)o3)nc3ccccc23)s1 | ? | -11 | 27% | 0% | ? | 0%
